RmlCD inh mix – mixture blocks RmlC and RmlD coupled enzyme activity. RmlC/RmlD coupled enzyme inhibition, 384-well mixture HTS. inhibition, % at 5.5 µM. hit rate 0.39% among 110,000; in the data active means inhibition above about 30%, passing the limit was not always enough
RT RNaseH block – blocks HIV-1 RNase H cleavage of RNA/DNA duplex; RT-RNase H RNA/DNA duplex cleavage, fluorescence; inhibition, % at 10 µM; hit rate 1.9% among 65,000; AID 565; in the data active means inhibition above about 50%
Starred values were filed as active, the others as inactive; . = no result given; + = active, no number. This excerpt belongs to a sample that is enriched for hits.

SMILES	RmlCD inh mix	RT RNaseH block
O=C(Cc1cccs1)Nc1nnc(Cc2ccccc2)s1	-2	.
CCCCc1cc(=O)oc2c(CN(C)C)c(O)c(Cl)cc12	70*	-10
CC1(C)Cc2c(C#N)c(N3CCN(C(=O)c4ccco4)CC3)nc(-c3ccco3)c2CS1	-11	55*
Nn1c(SC/C=C/c2ccccc2)nnc1-c1ccncc1	.	52*
Cc1cccn2c(=O)c3cc(C#N)c(=O)n(-c4c(C)n(C)n(-c5ccccc5)c4=O)c3nc12	10	1
Cc1nnc(SCC(=O)Nc2ccc3c(c2)OCO3)o1	-15	-6
Cc1ccc(C)c(OCC(=O)Nc2nonc2NC(=O)COc2cc(C)ccc2C)c1	1	73*
Clc1ccc(-c2nnc3sc(-c4ccc(Br)o4)nn23)cc1	2	48
COc1ccc(CN(C2CCCC2)S(=O)(=O)c2ccc(-n3cnnn3)cc2)cc1	1	-17
NS(=O)(=O)c1ccc(N=Cc2c(O)n(C3CCCCC3)c(=O)n(C3CCCCC3)c2=O)cc1	.	52*
O=S(=O)(c1ccc2c(c1)OCCO2)N1CCC(n2nnc3cc(F)ccc32)CC1	-9	-2
CS(=O)(=O)N1N=C(c2ccc3nccnc3c2)CC1c1ccccc1 (stereo unspecified)	3	.
Cc1ccc(-n2c(SCC(=O)NCc3ccco3)nc3sc(C)c(C)c3c2=O)cc1	3	55*
CC(C)OC(=O)CC(=O)CSc1nc2c(cc1C#N)CCC2	97*	6
CCOC(=O)c1cc(-c2ccccc2)sc1N	.	65*
CCOC(=O)c1sc(NC(=O)C(CC)Sc2nnc3c4ccccc4n(CC)c3n2)nc1C (stereo unspecified)	.	26
COC(=O)[C@@H]1[C@@H](C#N)C2(c3ccccc3-c3ccccc32)N(c2ccc(Cl)cc2)N1C#N	-7	.
CC(Oc1ccccc1)C(=O)N1CCC2(CC1)Oc1ccc(F)cc1C(=O)C21CC(c2ccc(Cl)cc2)=NO1 (stereo unspecified)	53	.
CCOc1ccc2cc(C#N)c(SCC(=O)NC(C)CC)nc2c1 (stereo unspecified)	-1	58*
CCOC(=O)c1ccc(COC(=O)c2ccc(-c3nnc(-c4ccccc4)o3)cc2)o1	-180	10
OC(COCC1COc2ccccc2O1)CN1CCN(c2ccccn2)CC1 (stereo unspecified)	-14	-23
COc1ccc(N2CCn3c2nc2c3c(=O)n(CCCc3ccccc3)c(=O)n2C)cc1	.	60*
COC(=O)c1sc(=S)n(-c2cc(F)ccc2F)c1N	-1	72*
COc1ccc(-c2ccc(-c3noc(-c4ccccc4F)n3)c(OC)n2)cc1	-25	54*
COc1ccc(/C(O)=C2\C(=O)C(=O)N(c3cc(C)on3)C2c2cccc(OC)c2OC)cc1C (stereo unspecified)	6	1
SMILES	RmlCD inh mix	RT RNaseH block
O=C1C(Cl)=C(N2CCCCCC2)C(=O)N1c1ccccc1	6	57*
COC(=O)c1ccc(-c2nc3ccccc3o2)cc1	.	-5
Clc1ccccc1-c1nn2c(COc3ccccc3)nnc2s1	-8	-2
COc1cccc2c1NC(C(=O)O)C1CC=CC21 (stereo unspecified)	.	-3
CCN(CC)c1ccc(/C=N/N2CCOCC2)cc1	0	.
CCOC(=O)c1nn(-c2ccc(C)c(C)c2)c(=O)c2c(N)scc12	-15	.
O=C1CN(C(=O)c2ccco2)c2ccccc2N1	14	.
O=C(CSc1nnc(COc2ccc3c(c2)CCCC3)o1)Nc1ccc(F)cc1	5	59*
N#CC1=C(N)N2C(=C(C#N)C13CCN(Cc1ccccc1)CC3)Nc1ccccc12	-1	38
O=C(c1ccccc1F)N(Cc1ccccc1)C1CCS(=O)(=O)C1 (stereo unspecified)	3	-6
CCCCC1=CC2=C(c3ccco3)C(=O)C(C)(OC(=O)c3ccc(OC)cc3)C(=O)C2=CN1c1ccccc1 (stereo unspecified)	8	.
COc1ccc(CN(CCN2CCOCC2)C(=O)c2c(F)cccc2F)cc1OC	-5	62*
COC(=O)c1ccc(Cn2nnc3c(sc4nc(N5CCOCC5)c5c(c43)CCCC5)c2=O)o1	.	1
CCN(CC)C(=O)c1sc2nc(-c3cccs3)cc(-c3cccs3)c2c1N	.	52*
C=CCn1c2ccccc2c2nnc(SCCCn3c(=O)[nH]c4ccccc43)nc21	71*	.
CN(C)CCCNc1oc(-c2ccccc2)nc1C#N	17	-10
CCC(NC(=O)OC(C)(C)C)C(=O)Oc1ccc2c3c(c(=O)oc2c1)CCC3 (stereo unspecified)	+	-4
Cc1c(C#N)c2ccccc2n1CC(=O)NC(C)c1ccccc1 (stereo unspecified)	-1	.
CCn1c(=O)cc(OCC(=O)Nc2cc(C)ccn2)c2ccccc21	9	-23
COCCOC(=O)C1=C(C)NC(SCC(=O)NC(C)(C)C)=C(C#N)C1c1ccco1 (stereo unspecified)	-7	3
CCOC(=O)C1=C(O)CCn2c1nc1ccccc12	104	-4
CCOC(=O)c1c(NC(=O)c2ccc(Cl)s2)sc(C)c1C	-107	20
COc1ccccc1-c1coc2c(CN3CCN(C)CC3)c(O)ccc2c1=O	16	-6
O=C(Nc1ccccc1-c1nc2ccccc2s1)c1ccc(Br)o1	1	.
CCCc1nnc(NC(=O)c2c(O)c3cccc4c3n(c2=O)CCC4)s1	10	72*
SMILES	RmlCD inh mix	RT RNaseH block
Cc1ccc(S(=O)(=O)c2cc3c(=O)n4cc(C)ccc4nc3n(CC3CCCO3)c2=N)cc1 (stereo unspecified)	.	-15
O=C(CCCCCn1c(=S)[nH]c2cc3c(cc2c1=O)OCO3)N1CCN(Cc2ccccc2)CC1	9	68*
COC(=O)Cc1c(C)c2ccc(OCc3nn[nH]n3)cc2oc1=O	31	.
COC(=O)C1=C(C(=O)OC)SC(=C2C(=S)C(C)(C)N(C(=O)C3CC3)c3ccccc32)S1	5	.
Cc1cc(=O)oc2cc(OCC(=O)OCC(=O)NCc3ccc4c(c3)OCO4)ccc12	37*	-3
COc1cccc(N=Cc2ccc(O)cc2O)c1	5	53*
Cc1cc(C)cc(OCC(=O)Nc2ccccc2C(=O)NCc2ccco2)c1	-7	60*
Cc1ccc(CNC(=O)CCNC(=O)c2ccc(Br)o2)cc1	6	.
CCOC(=O)Cc1cc(=O)[nH]c(/N=C(/NC(=O)c2ccccc2)Nc2ccccc2C(F)(F)F)n1	1	.
O=c1c2sc(-c3ccccc3)cc2nc2n1CCC2	-10	.
COc1cccc(-n2c(SCC(N)=O)nc3c([nH]c4ccccc43)c2=O)c1	.	6
O=C(c1ccc(-c2cccc(C(F)(F)F)c2)o1)N1CCOCC1	-10	-32
CCCCN(CC)CCCNC(=O)Cn1nc(Cc2ccncc2)c2ccccc2c1=O	-8	-5
Cc1cc(C(=O)N2CCN(CCc3ccccc3)CC2)no1	-6	-11
CCCn1c(=O)c(C(=O)Nc2cnccn2)c(O)c2ccccc21	.	-5
CCOC(=O)N(c1ccccc1)P1(=S)OCC(C)O1 (stereo unspecified)	-6	-1
CN1CCN(C2=C(Cl)C(=O)N(CCc3ccccc3)C2=O)CC1	36	1
CCOc1cc2[nH]c(=S)n(CCCC(=O)NCc3ccco3)c(=O)c2cc1OCC	-6	5
COC(=O)/C=c1\sc2ncnn2c1=O	16	56*

Bioassay records (PubChem BioAssay)
